This is a sample that favours compounds with a hit; in the whole collection about 4.7% have one here.
D1 antag – Antagonist of Human D 1 Dopamine Receptor: qHTS; D(1A) dopamine receptor (Homo sapiens), P21728; 3.2% of 360,000 active; activity change, negative = inhibition, % at 10 µM; HEK293 TREx D1 cells, calcium flux, dopamine EC80; active compounds read low; AID 504652, 2011; in the data active means activity change below about -30%
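Tetracycline-induced HEK293 T-REx cells with force-coupled D1 receptor were loaded with a no-wash calcium dye. Compound was added after a 10 s baseline and read kinetically for 180 s; EC80 dopamine was then added and calcium flux followed another 180 s.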
D1 ag – Allosteric Agonists of the Human D1 Dopamine Receptor: qHTS. D(1A) dopamine receptor (Homo sapiens), P21728. HEK293 T-REx D1 cells, calcium flux, agonist mode. activation, % at 2 µM. 1% of 360,000 active
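Tetracycline-induced HEK293 TREx D1 cells, force-coupled to calcium signalling, were dye-loaded with a no-wash calcium kit. Compound was pin-added after a 10 s baseline. Fluorescence was read kinetically at 1 cycle/s for 180 s, with calcium rises flagged as agonism.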
D1 PAM – Potentiators of Human D1 Dopamine Receptor: qHTS | D(1A) dopamine receptor (Homo sapiens), P21728 | HEK293 TREx D1 cells, calcium flux, dopamine EC20 potentiation | potentiation, % at 10 µM | 0.036% of 360,000 active | AID 504651, 2011; in the data active means potentiation above about 30%
TRHR enhancer – qHTS for Small Molecule Agonists and Allosteric Enhancers of Human TRH Receptor: Primary Screen for Enhancers. enhancement, % at 2 µM. TRHR cells, fluo-8 calcium fluorescence, EC20 TRH enhancement. Thyrotropin-releasing hormone receptor (Homo sapiens), P34981. 0.66% of 360,000 active. AID 493056, 2011; in the data active means enhancement above about 30%
Target sequence (P34981 whole entry, looked up): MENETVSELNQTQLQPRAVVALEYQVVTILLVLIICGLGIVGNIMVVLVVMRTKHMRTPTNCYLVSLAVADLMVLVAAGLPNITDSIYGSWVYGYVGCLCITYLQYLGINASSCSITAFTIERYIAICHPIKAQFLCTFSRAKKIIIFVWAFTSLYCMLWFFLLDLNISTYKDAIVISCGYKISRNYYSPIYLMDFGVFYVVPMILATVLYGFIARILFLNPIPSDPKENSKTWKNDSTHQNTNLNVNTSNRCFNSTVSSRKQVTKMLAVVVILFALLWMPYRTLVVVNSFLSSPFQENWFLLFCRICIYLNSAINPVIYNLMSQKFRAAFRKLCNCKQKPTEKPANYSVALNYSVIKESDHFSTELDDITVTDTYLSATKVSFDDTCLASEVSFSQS
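TRHR-expressing cells loaded with fluo-8 calcium dye were read kinetically (ex 480/em 530) during compound addition, then stimulated with an EC20 of TRH (10 nM final). Enhancement of the Gq-mediated intracellular calcium response was scored.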
TRHR ag – qHTS for Small Molecule Agonists and Allosteric Enhancers of Human TRH Receptor: Primary Screen for Agonists; Thyrotropin-releasing hormone receptor (Homo sapiens), P34981; TRHR cells, calcium flux fluo-8, FDSS agonist mode; activation, % at 2 µM; 0.18% of 360,000 active; AID 493084, 2011
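Read-out: compound-evoked intracellular calcium rise in TRHR cells, fluo-8 dye, kinetic FDSS fluorescence at 1 s/cycle following a 10-cycle baseline. Cells cultured overnight before dye loading (30 min–1.5 h, RT).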
Hits are given with their value; . = inactive; / = not tested or not shown. Unless noted, no stated cut-off is given here; in the data, active means activation above about 30%; inactive means the rest.

SMILES | D1 antag | D1 ag | D1 PAM | TRHR enhancer | TRHR ag
C=CCNC(=O)c1onc(CSc2ccc(Cl)cc2)c1C(=O)O | . | . | . | . | .
COCCCn1c(=O)/c(=C\c2ccccc2OC(F)F)s/c1=C(/C#N)C(=O)NCCOC | . | . | . | . | .
CN(C)c1ccc2c(c1)OC(N)=C(C#N)C2c1cccc(F)c1 (stereo unspecified) | . | 75.5 | . | . | .
Cc1ccc(C(=O)c2sc(Nc3ccccc3)c(C#N)c2N)cc1 | . | . | . | . | .
C=C(C)Cn1c(=O)c2c(nc3n2CCN3c2cc(C)cc(C)c2)n(C)c1=O | . | . | . | . | .
CCC(CC)C(=O)Nc1ccc2nc(SCC(=O)N3CCCC3)sc2c1 | . | . | . | . | .
Cc1cc(Oc2ccc(=O)n(C)n2)nc(SCC(N)=O)n1 | . | . | . | . | .
N#CC1=C(N)C(C#N)(C#N)C(c2cccnc2)C2CCCC=C12 (stereo unspecified) | -30.5 | . | . | . | .
Cc1ccccc1C(=O)Nc1ccc(N2CCN(C)CC2)nc1 | . | . | . | . | .
CC(C)(C)OC(=O)CC12CCCCC1NC(=O)O2 (stereo unspecified) | . | . | . | . | .
CC1(c2ccc3c(c2)OCCCO3)NC(=O)N(CC(=O)NCCc2ccccc2)C1=O (stereo unspecified) | . | . | . | . | .
O=C(NC1CCCC1)c1ccc2c(=O)n(Cc3ccccc3)c(SCc3ccc([N+](=O)[O-])cc3)nc2c1 | . | . | . | . | .
CC(=O)c1ccc(NC(=O)C2=CC(c3ccc(C)cc3)=NS(=O)(=O)N2C)cc1 | -46 | . | . | . | .
Nc1c(-c2nc(-c3ccncc3)no2)nnn1CC(=O)Nc1ccccc1 | . | . | . | . | .
CCCc1cnc2c(c1SCc1cccc(C)c1)c(=O)n(C)c(=O)n2C | / | . | . | . | .
Cc1cccn2c(=O)c3cc(C(=O)NC(C)C)n(C)c3nc12 | . | . | . | . | .
CCCc1ccc(S(=O)(=O)NCCc2ccncc2)cc1 | . | . | . | . | .
CCN(CC)S(=O)(=O)c1ccc(N2CCN(CCO)CC2)nc1 | -71 | . | . | . | .
CC(C)n1c(S(=O)(=O)O)nc2ccccc21 | -33.6 | . | . | . | .
Cc1ccc(NS(=O)(=O)c2ccc3c(c2)CCN3C(=O)CCC(=O)O)cc1Cl | . | 40 | . | . | .
C=CCn1c(SCC(=O)/C(C#N)=C(\C)N)nnc1C1CCCCC1 | -75 | . | . | . | .
C/C(=N\NC(=O)c1cc(C)nc2ccccc12)c1ccncc1 | -43 | . | . | . | .
COc1ccc(C(=O)Nc2ccc(-c3cc(C(F)(F)F)nn3-c3ccccc3)cc2)cc1OC | . | . | . | . | .
COc1ccc(NC(=O)Cn2c(NCC(C)O)nc3ccccc32)cc1Cl (stereo unspecified) | -70.4 | . | . | . | .
Brc1ccccc1OCCCN1CCCCCC1 | -60 | . | . | . | .
Cc1ccc(C)c(NC(=O)c2nnn(Cc3ccccc3)c2N)c1 | . | . | . | . | .
Cc1ccc(Cl)cc1-n1ncc2c(NCCC3=CCCCC3)ncnc21 | . | . | . | . | .
O=C(CCSCc1cccc(Cl)c1)N1CCN(c2ccc(Cl)cc2)CC1 | . | . | . | . | .
CCc1ccccc1NC(=O)Cn1c2ncccc2c(=O)n1-c1ccccc1 | -45 | . | . | . | .
CCC(NC(=S)NCc1ccc(F)cc1)c1ccc(C)cc1 (stereo unspecified) | . | 60 | . | . | .

Compound activity: PubChem BioAssay, National Center for Advancing Translational Sciences (NCATS)
